Test results as given in PubChem BioAssay AID1159580 (chemical genetic matrix, 2015).
Hit rate of the full screen: of about 5,500 compounds, about 2,000 (36%) were called active. Inconclusive results (about 18%) are left out. No stated cut-off is given here; in the data, active means normalized growth mostly below about 0.91 (no sharp cut-off); inconclusive means no clear call, values can overlap the other calls; inactive means mostly above about 0.92. The list shows a part of the results.

Assay: chemical genetic growth profiling, strain panel (AID 1159580);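 further: tested at 20 µM; growth read once vehicle control cultures reached saturation at 30 °C; 1 = growth at the plate median or of vehicle wells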
Conditions: growth OD

Measured: normalized growth

CC1(C)C(=O)C=C[C@@]2(C)C1C[C@@H](O)[C@]1(C)C2CC[C@@]2(C)[C@H](c3ccoc3)OC(=O)[C@H]3O[C@]321 (stereo partly specified)
inactive: S. cerevisiae deletion strains, locus YJR066W, strain TOR1, stronger effect = lower value 0.938 | S. cerevisiae deletion strains, locus YKL009W, strain mrt4, stronger effect = lower value 0.95 | S. cerevisiae deletion strains, locus YKL068W, stronger effect = lower value 0.973 | S. cerevisiae deletion strains, locus YKL085W, strain MDH1 (second series), stronger effect = lower value 0.973 | S. cerevisiae deletion strains, locus YKL085W, strain MDH1, stronger effect = lower value 0.973 | S. cerevisiae deletion strains, locus YKL160W, strain elf1, stronger effect = lower value 1 | S. cerevisiae deletion strains, locus YKL190W, strain CNB1, stronger effect = lower value 0.983 | S. cerevisiae deletion strains, locus YKR001C, strain vps1, stronger effect = lower value 0.963 | S. cerevisiae deletion strains, locus YKR026C, strain gcn3, stronger effect = lower value 0.995 | S. cerevisiae deletion strains, locus YKR091W, strain srl3, stronger effect = lower value 0.989 | S. cerevisiae deletion strains, locus YLL001W, strain dnm1, stronger effect = lower value 1.01 | S. cerevisiae deletion strains, locus YLL026W, stronger effect = lower value 1 | S. cerevisiae deletion strains, locus YLL041C, strain sdh2, stronger effect = lower value 0.992 | S. cerevisiae deletion strains, locus YLR027C, strain aat2, stronger effect = lower value 1.02 | S. cerevisiae deletion strains, locus YLR039C, strain RIC1, stronger effect = lower value 0.972 | S. cerevisiae deletion strains, locus YLR058C, strain SHM2, stronger effect = lower value 0.959 | S. cerevisiae deletion strains, locus YLR102C, strain apc9, stronger effect = lower value 0.983 | S. cerevisiae deletion strains, locus YLR113W, strain HOG1, stronger effect = lower value 0.991 | S. cerevisiae deletion strains, locus YLR221C, strain rsa3, stronger effect = lower value 1 | S. cerevisiae deletion strains, locus YLR258W, strain gsy2, stronger effect = lower value 1.03 | S. cerevisiae deletion strains, locus YLR262C, strain YPT6 (second series), stronger effect = lower value 0.992 | S. cerevisiae deletion strains, locus YLR262C, strain YPT6, stronger effect = lower value 0.962 | S. cerevisiae deletion strains, locus YLR268W, strain sec22, stronger effect = lower value 0.952 | S. cerevisiae deletion strains, locus YLR320W, strain mms22, stronger effect = lower value 1.01 | S. cerevisiae deletion strains, locus YLR330W, strain CHS5, stronger effect = lower value 0.987 | S. cerevisiae deletion strains, locus YLR342W, strain FKS1 (second series), stronger effect = lower value 1.02 | S. cerevisiae deletion strains, locus YLR342W, strain FKS1, stronger effect = lower value 1.02 | S. cerevisiae deletion strains, locus YLR357W, strain rsc2, stronger effect = lower value 0.965 | S. cerevisiae deletion strains, locus YLR370C, strain arc18, stronger effect = lower value 0.996 | S. cerevisiae deletion strains, locus YLR371W, strain rom2, stronger effect = lower value 0.99 | S. cerevisiae deletion strains, locus YLR384C, strain iki3, stronger effect = lower value 1 | S. cerevisiae deletion strains, locus YLR418C, strain cdc73, stronger effect = lower value 0.933 | S. cerevisiae deletion strains, locus YML016C, strain PPZ1, stronger effect = lower value 0.98 | S. cerevisiae deletion strains, locus YML032C, strain rad52, stronger effect = lower value 0.971 | S. cerevisiae deletion strains, locus YML120C, strain ndi1, stronger effect = lower value 1 | S. cerevisiae deletion strains, locus YML124C, strain tub3, stronger effect = lower value 0.989 | S. cerevisiae deletion strains, locus YMR058W, strain fet3, stronger effect = lower value 0.996 | S. cerevisiae deletion strains, locus YMR078C, strain ctf18, stronger effect = lower value 0.982 | S. cerevisiae deletion strains, locus YMR125W, strain sto1, stronger effect = lower value 0.984 | S. cerevisiae deletion strains, locus YMR129W, stronger effect = lower value 1.01 | S. cerevisiae deletion strains, locus YMR205C, strain PFK2, stronger effect = lower value 0.999 | S. cerevisiae deletion strains, locus YMR223W, strain ubp8, stronger effect = lower value 0.997 | S. cerevisiae deletion strains, locus YMR231W, strain pep5, stronger effect = lower value 0.992 | S. cerevisiae deletion strains, locus YMR307W, strain GAS1, stronger effect = lower value 0.954 | S. cerevisiae deletion strains, locus YNL067W, strain RPL9B, stronger effect = lower value 1.01 | S. cerevisiae deletion strains, locus YNL071W, strain lat1, stronger effect = lower value 1 | S. cerevisiae deletion strains, locus YNL183C, strain NPR1, stronger effect = lower value 0.963 | S. cerevisiae deletion strains, locus YNL209W, strain ssb2, stronger effect = lower value 1 | S. cerevisiae deletion strains, locus YNL233W, strain BNI4, stronger effect = lower value 1.01 | S. cerevisiae deletion strains, locus YNL248C, strain rpa49, stronger effect = lower value 0.917 | S. cerevisiae deletion strains, locus YNL250W, strain rad50, stronger effect = lower value 1 | S. cerevisiae deletion strains, locus YNL271C, strain bni1, stronger effect = lower value 0.984 | S. cerevisiae deletion strains, locus YNL298W, strain CLA4, stronger effect = lower value 0.995 | S. cerevisiae deletion strains, locus YNL307C, strain MCK1, stronger effect = lower value 0.989 | S. cerevisiae deletion strains, locus YNL322C, strain KRE1 (second series), stronger effect = lower value 1.01 | S. cerevisiae deletion strains, locus YNR049C, strain mso1, stronger effect = lower value 0.993 | S. cerevisiae deletion strains, locus YNR052C, strain pop2, stronger effect = lower value 0.992 | S. cerevisiae deletion strains, locus YOL012C, strain htz1 0.797 | S. cerevisiae deletion strains, locus YOL147C, strain pex11, stronger effect = lower value 0.997 | S. cerevisiae deletion strains, locus YOR001W, strain rrp6, stronger effect = lower value 0.986 | S. cerevisiae deletion strains, locus YOR061W, strain CKA2, stronger effect = lower value 0.952 | S. cerevisiae deletion strains, locus YOR069W, strain VPS5, stronger effect = lower value 0.992 | S. cerevisiae deletion strains, locus YOR070C, strain gyp1, stronger effect = lower value 1.03 | S. cerevisiae deletion strains, locus YOR080W, strain dia2, stronger effect = lower value 1.01 | S. cerevisiae deletion strains, locus YOR083W, strain WHI5, stronger effect = lower value 1 | S. cerevisiae deletion strains, locus YOR106W, strain vam3, stronger effect = lower value 0.996 | S. cerevisiae deletion strains, locus YOR136W, strain idh2, stronger effect = lower value 0.975 | S. cerevisiae deletion strains, locus YOR144C, strain elg1, stronger effect = lower value 0.986 | S. cerevisiae deletion strains, locus YOR184W, strain ser1, stronger effect = lower value 0.896 | S. cerevisiae deletion strains, locus YOR231W, strain MKK1, stronger effect = lower value 0.954 | S. cerevisiae deletion strains, locus YOR265W, strain rbl2, stronger effect = lower value 1.01 | S. cerevisiae deletion strains, locus YOR270C, strain vph1, stronger effect = lower value 0.97 | S. cerevisiae deletion strains, locus YOR290C, strain snf2, stronger effect = lower value 1 | S. cerevisiae deletion strains, locus YOR316C, strain cot1, stronger effect = lower value 0.985 | S. cerevisiae deletion strains, locus YPL051W, strain arl3, stronger effect = lower value 1.02 | S. cerevisiae deletion strains, locus YPL078C, strain atp4, stronger effect = lower value 1 | S. cerevisiae deletion strains, locus YPL106C, strain sse1, stronger effect = lower value 1.03 | S. cerevisiae deletion strains, locus YPL240C, strain hsp82, stronger effect = lower value 1 | S. cerevisiae deletion strains, locus YPL241C, strain CIN2, stronger effect = lower value 0.98 | S. cerevisiae deletion strains, locus YPL256C, strain CLN2, stronger effect = lower value 0.945 | S. cerevisiae deletion strains, locus YPR119W, strain clb2, stronger effect = lower value 0.985 | S. cerevisiae deletion strains, locus YPR141C, strain kar3, stronger effect = lower value 0.985 | S. cerevisiae deletion strains, locus YPR163C, strain tif3, stronger effect = lower value 0.98 | S. cerevisiae deletion strains, locus YPR167C, strain met16, stronger effect = lower value 0.99 | S. cerevisiae deletion strains, strain wtn01, stronger effect = lower value 0.96 | S. cerevisiae strains, strain wild type, stronger effect = lower value 0.97
